Only some compounds are listed: those with a hit (about 12% of all), similar ones and a draw of the others.
Pf growth 96h: inhibits malaria parasite growth, 96 h | P. falciparum luciferase reporter growth, 96 h | Potency, µM (top dose mostly 28.7 µM), without a hit: top-dose activity change, negative = inhibition, actives largely listed as inhibitors | 320,000 tested, 6.9% active | AID 504834; also: % is scaled to controls: 0 for no effect and ±100 for the full control effect
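Compounds incubated with erythrocytes infected by luciferase-expressing P. falciparum (2% hematocrit, 0.05% parasitemia final) for 96 hours, 37 C in 5% CO2. Growth inhibition scored as decreased luciferase luminescence.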
AMA1-RON2 inh: inhibitors of Plasmodium falciparum AMA1-RON2 interaction | AlphaScreen AMA1-biotinylated RON2 peptide binding | Potency, µM (series often up to 58.2 µM), for inactives: at the highest dose activity change, negative = inhibition, usual class: inhibitors | 360,000 tested, 0.2% active;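 also: 0% = vehicle wells and -100% = peptide control; nearly all actives have a fitted effect of over 45% in size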
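AMA1 (3D7) with his tag at 25 nM final met compounds first, then biotinylated RON2 peptide at 25 nM; detection used donor plus acceptor beads, 10 µg/mL apiece, read by AlphaScreen after 30 min at room temperature.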
Pf growth 48h: inhibits P. falciparum growth in the first generation, 48 h | Potency, µM (highest dose often 28.7 µM), without a hit: at the highest dose activity change, negative = inhibition, usual class: inhibitors | P. falciparum luciferase growth in erythrocytes, 48 h | 310,000 tested, 5.9% active | AID 504832; also: % is scaled to controls: 0 for no effect and ±100 for the full control effect
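First compound was added to culture medium, then infected red cells at 0.1% parasitemia and 2% hematocrit (final). After incubation at 37 C under 5% CO2, luciferase detection reagent was dispensed and light output recorded.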
NS1 inh: blocks influenza NS1 protein function | Potency, µM (highest dose often 46.1 µM), for the others: at the top dose activity, positive = more growth | 270,000 tested, 0.4% active; calls by dose curve; also: actives are rising curves; nearly all actives have a fitted effect of over 50% in size
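Compounds were scored for reversing the slow growth caused by influenza A NS1 in S. cerevisiae, measured by optical density at 600 nm. Assay medium contained 2% galactose at pH 6.0; NS1-free yeast of the same strain were the positive control.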
SARS PLpro yeast: SARS-CoV PLP inhibition in yeast | 330,000 tested, 0.19% active | AID 485353 | S. cerevisiae expressing SARS-CoV PLpro, growth rescue | Potency, µM (doses to about 32.9 µM), without a hit: top-dose activity, positive = growth rescue, most hits filed as activators; calls by dose curve; also: 0% is about no effect; nearly all actives have a fitted effect of over 55% in size
HCV inhibitor: HCV inhibition. Huh7.5.1 HCVcc-Cre infection, luciferase reporter, 44 h. Potency, µM (top dose mostly 41.8 µM), for inactives: at the highest dose activity change, negative = inhibition, actives largely listed as inhibitors. 340,000 tested, 3.4% active; also: % is scaled to controls: 0 for no effect and ±100 for the full control effect
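Luciferase read-out (15 sec integration) after a 15 min room-temperature substrate step quantifies HCVcc-Cre infection. Cells, 1,000 per well, had compound added 4 h post-plating, then virus at ~0.5 moi, and were cultured 44 h.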
* = called active by the depositor; ? = inconclusive; . = not tested or not shown; ! = a repeat was not active; [ ] = remark or other dose. Unless noted, calls follow the shape of the dose curve; as a rule, active = well fitted curve in the direction sought with a large enough effect; inconclusive = small, poorly fitted or top-dose-only effect, or another doubt; inactive = no such curve, though single readings can be large; an effect the other way counts as inactive or inconclusive. Potency is read from the fitted curve at half-maximal effect.

SMILES	Pf growth 96h	AMA1-RON2 inh	Pf growth 48h	NS1 inh	SARS PLpro yeast	HCV inhibitor
O=c1[nH]nc(SCc2nnc(-c3ccc([N+](=O)[O-])cc3)o2)n1C1CCCCC1	-4.4%	3.16µM*	-15.9%	-5.4%	0.9%	3.6%
O=C(COC(=O)c1ccc(O)cc1)NCc1ccc2c(c1)OCO2	?	-4.7%	4.8%	.	1.5%	4.2%
Cc1[nH]c2ccc(C(=O)O)cc2c1C	1.0%	-3.2%	.	-64.6%	-4.2%	17.3%
COc1ccc(OCC(=O)OCC(=O)NC2CCCCC2C)cc1 (stereo unspecified)	?	5.8%	-18.7%	.	-2.3%	4.9%
O=C1CC(N2CCN(S(=O)(=O)c3ccccc3F)CC2)C(=O)N1c1ccccc1Cl (stereo unspecified)	8.2%	-1.3%	?	.	2.9%	11.7%
CCOc1ccc(CN(C)C(=O)CN2C(=O)NC(c3ccccc3)(c3ccccc3)C2=O)cc1	?	-2.6%	13.1µM*	.	-1.6%	?
Cc1cccc(C(=O)NCCc2ccccc2)c1	?	-0.7%	.	-30.9%	0.8%	11.6%
Cc1csc(SCC(=O)NC(C)C2CC3CCC2C3)n1 (stereo unspecified)	-6.9%	9.2%	-10.8%	.	-2.1%	-3.7%
C=CCc1cc(OC)ccc1OCCCCn1cncn1	?	?	13.4%	-28.6%	?	0.0%
O=C(NC(=S)Nc1ccc(Br)cn1)c1cncc(Br)c1	13.1µM*	26.7%	1.1%	-7.3%	-1.6%	-16.7%
Oc1ccc(Br)cc1/C=N/N1CCN(Cc2ccccc2)CC1	38.7%	?	19.5%	-33.7%	-2.5%	2.6%
CCOc1ccccc1N1CCN(CC(O)COC2CCCc3ccccc32)CC1 (stereo unspecified)	?	-18.3%	?	-7.2%	2.0%	11.2µM*
CCCc1nnc(NC(=O)CCC(=O)N2CCN(Cc3ccc(OC)c(F)c3)CC2)s1	-9.4%	0.4%	-29.8%	16.3%	-10.6%	?
CCOC(=O)C1=C(C)N=c2s/c(=C/c3ccc(OCC(=O)O)cc3)c(=O)n2C1c1ccc(F)cc1 (stereo unspecified)	?	-4.3%	3.29µM*	7.0%	-0.9%	-10.1%
C#CCOCCOCCOCCNc1nc(N2CCN(C(=O)CCCCCCCCCCNC(=O)[C@H](CCCCN)n3cc(CCCC(=O)O)nn3)CC2)nc(N2CCN(C(=O)CCCCCCCCCCNC(=O)[C@H](CCCN=C(N)N)n3cc(C[C@@H](C)CC)nn3)CC2)n1	13.1µM*	-22.4%	10.4µM*	.	-3.7%	?
COc1ccc(CCNC(=O)CCCn2c(=S)[nH]c3ccsc3c2=O)cc1OC	.	146.4%	.	.	.	.
CCOC(=O)/C(=N\Nc1ccc(OC)cc1)c1csc(Nc2ccccc2)n1	10.4µM*	-3.7%	.	18.5%	-4.4%	1µM*
COc1cccc(NC(=O)Cn2c(=O)n(-c3cc(OC)c(OC)c(OC)c3)c(=O)c3ccccc32)c1	?	-11.1%	10.4µM*	.	0.4%	10.1%
OCC1(Cc2ccc(Cl)cc2)CCN(CCCc2ccccc2)CC1	3.0%	-26.0%	?	-2.8%	0.8%	12.6µM*
CCOc1ccc(NC(=O)c2cc3c(C)nc4ccccc4c3o2)cc1	13.8%	0.0%	?	1.2%	-7.0%	?
C[C@@H]1CN([C@H](C)CO)C(=O)CCCn2cc(nn2)CO[C@H]1CN(C)C(=O)Nc1cccc(Oc2ccccn2)c1	.	14.4%	.	.	.	.
CN(c1ccc(OCC(=O)N2CCN(C/C=C/c3ccccc3)CC2)cc1)S(=O)(=O)c1cccs1	?	-16.0%	9.28µM*	-3.6%	0.3%	11.2µM*
CC1(OC(=O)C2CCCC2)C(=O)C=C2C=C(c3ccsc3)N(CC3CC3)C=C2C1=O (stereo unspecified)	?	-4.0%	?	-1.9%	-2.3%	7.7%
COc1ccc(N2CCN(C(=O)CN3C(=O)NC(C)(C4CC4)C3=O)CC2)cc1 (stereo unspecified)	-22.8%	-4.6%	?	.	1.7%	10.3%
CCOC(=O)c1c(N)sc2c(OCC)c(Br)ccc12	430.7%	-5.5%	-21.0%	-46.8%	-26.9%	10µM*
SMILES	Pf growth 96h	AMA1-RON2 inh	Pf growth 48h	NS1 inh	SARS PLpro yeast	HCV inhibitor
O=C(Nc1cccnc1)OCc1ccccc1	-15.6%	5.3%	50.8%	-1.2%	-0.8%	14.9%
CCN1CC(CN(C)Cc2nc(-c3ccc(C(F)(F)F)cc3)oc2C)CC1=O (stereo unspecified)	?	2.7%	?	-4.3%	0.6%	-12.4%
COC(=O)c1ccc(CSc2ccc3nnc(-c4cccc(F)c4)n3n2)o1	?	0.0%	11.7µM*	-133.0%	-4.0%	1.0%
Cc1cccc(NC(=O)N2CCCC(CNC(=O)c3ccccc3Cl)C2)c1C (stereo unspecified)	?	10.4%	2.9%	5.0%	2.5%	5.0%
CCn1nc(C)c(NC(=O)CCCSc2nc(-c3ccco3)cc(C(F)(F)F)n2)c1C	38.4%	3.2%	?	2.7%	-4.7%	2µM*
O=C1CN(C(=O)COc2ccc(Br)cc2)c2ccccc2N1	-24.6%	-6.6%	?	-1.2%	-1.1%	-13.6%
CC/C(=N\NC(=O)CNC(=O)/C=C/c1ccc(OC)cc1)c1ccccc1	3.1%	-2.6%	16.7%	-16.1%	-5.8%	-27.1%
CC(=O)Nc1cccc(C(=O)N/N=C/c2c[nH]c3ccccc23)c1	2.33µM*	11.6%	25.4%	2.0%	-2.0%	19.2%
Cc1ccc(NC(=O)c2ccc(NCCN)c([N+](=O)[O-])c2)cc1	?	-6.2%	?	11.1%	6.1%	-12.1%
CCOc1cc(C2c3c(n[nH]c3C)C(=O)N2c2ccc(Br)cc2)ccc1O (stereo unspecified)	13.1µM*	-2.6%	7.7%	4.1%	6.5%	25.1µM*
CC(=O)N[C@H](CC(C)C)C(=O)O	-14.8%	.	-11.7%	.	.	.
Cc1ccc(C(=O)C(C(=O)/C=C/c2ccccc2)=C2SCCCS2)cc1	9.28µM*	-28.0%	5.22µM*	?	-4.4%	?
CC(C)(C)c1ccc(/C=C/C(=O)N2CCc3ccccc3C2)cc1	0.738µM*	-0.2%	0.928µM*	10.6%	-11.9%	-10.9%
COc1ccc(OC(C)C(=O)N(C)Cc2nc(-c3cccc(C)c3)no2)cc1 (stereo unspecified)	5.8%	-7.9%	1.0%	-13.0%	3.7%	?
CCOc1ccc(CCNC(=O)CCCn2nc(C)c3c(C)n(-c4ccccc4)nc3c2=O)cc1	13.1µM*	3.0%	-9.8%	-2.4%	15.5%	?
O=C(CCC(=O)Nc1ccccc1Cl)NNC(=S)Nc1ccccc1C(F)(F)F	2.08µM*	26.4%	18.4%	7.7%	-6.4%	19.6%
Cc1nnc(SCC(=O)c2cc(C)n(-c3c(C)n(C)n(-c4ccccc4)c3=O)c2C)s1	-4.8%	9.4%	7.9%	-3.0%	-1.5%	-2.0%
CN(C)c1ccc(NC(=S)NC23CC4CC(CC(C4)C2)C3)cc1	0.586µM*	-2.9%	5.22µM*	-10.3%	0.7%	3.98µM*
COc1cccc(NC(=O)CN(C)C(=O)c2cc(-c3ccc(C)o3)nc3ccccc23)c1	9.28µM*	-5.8%	11.7µM*	.	-2.2%	?
CCOc1ccc(CN2CCN(CC(O)Cn3c4ccccc4c4ccccc43)CC2)cc1 (stereo unspecified)	?	10.7%	2.08µM*	-44.1%	-11.1%	17.7%
